Measured values taken from PubChem BioAssay.
Calls of active or inactive are those of the source.

How the values were obtained:
Albumin (Bos taurus) = Albumin (Bos taurus) (UniProt P02769); test: compounds binding labelled BSA control protein – biochemical, small-molecule microarray, Alexa647 label, 635/667 nm fluorescence, artefact control for SMM control protein annotation, profiling panel (AID 1118); settings: BSA-A647 binding, fluorescence 635 nm, higher = more signal;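 note: score merges 667 nm emission intensity and signal-to-noise per printed compound spot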
[1] = probe aXIP binding to arrayed compounds – biochemical, NeuroSMM set, 635/667 nm fluorescence, primary screen (AID 1119); settings: small-molecule microarray, higher = more signal, called active from +8 up or from −8 down;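 note: probe is the protein aXip251-270 applied at 1 µg/mL to compound-printed slides; binding of probe to printed compounds measured as 667 nm fluorescence plus signal to noise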
[2] = probe aNOTCH3 binding on compound microarray – biochemical, small-molecule microarray, 635/667 nm fluorescence, primary screen (AID 1120); settings: higher = more signal;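 note: probe is a biotin-tagged antibody raised against NOTCH3 rather than NOTCH3 protein; score merges spot fluorescence near 667 nm with spot signal to noise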
[3] = probe aNOTCH2 binding on compound microarray – biochemical, small-molecule microarray, 635/667 nm fluorescence, primary screen (AID 1121); settings: higher = more signal;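 note: score merges feature fluorescence read at 667 nm with its signal to noise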
[4] = molecular target: Carbonic anhydrase 2 (Homo sapiens) (UniProt P00918); test: compounds binding carbonic anhydrase 2 – biochemical, small-molecule microarray, Alexa647-labelled CAII, profiling panel (AID 1122); settings: CAII-A647 binding fluorescence, higher = more signal
[5] = COS7 lysate on small-molecule microarray, probe aHis, 635 nm (AID 1123); settings: COS7 cell lysate, fluorescence, higher = more signal;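 note: z-score combines 667nm fluorescence intensity with signal-to-noise per printed compound spot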
[6] = probe aLAP1 signal on lysate-treated microarray – cell lysate, small-molecule microarray, COS7 lysate, primary screen (AID 1124); settings: probe aLAP1, fluorescence, higher = more signal;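 note: lysate comes from COS7 cells expressing LAP1 and is applied at 0.3 µg/mL; score merges spot fluorescence near 667 nm with signal-to-noise over triplicate slides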
Sam68 (KHDRBS1) = test: compounds binding KHDRBS1 protein – biochemical, small-molecule microarray, 635 nm fluorescence, primary screen (AID 1125); settings: higher = more signal;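 note: score merges 667 nm channel intensity with signal to noise over triplicate slides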
[7] = tested on: Chordin-like protein 2 (CHRDL2); test: compounds binding chordin-like 2 – biochemical, small-molecule microarray, 635 nm fluorescence, primary screen (AID 1126); settings: fluorescence 635 nm, higher = more signal;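 note: printed compound slides probed with Chrdl2 protein at 4 µg/mL for 1 h at 4 C; score merges 667 nm emission intensity with signal to noise over three replicate slides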
[8] = molecular target: Concanavalin-A (Canavalia ensiformis) (UniProt P02866); test: compounds binding concanavalin A lectin – biochemical, small-molecule microarray, Alexa647 label, 635 nm, artefact control for SMM control protein annotation, primary screen (AID 1127); settings: ConA-A647 binding fluorescence, higher = more signal;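 note: z combines 667 nm emission intensity with signal-to-noise across three replicate slides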
Chain of Concanavalin-A (Canavalia ensiformis) (P02866 whole entry, looked up): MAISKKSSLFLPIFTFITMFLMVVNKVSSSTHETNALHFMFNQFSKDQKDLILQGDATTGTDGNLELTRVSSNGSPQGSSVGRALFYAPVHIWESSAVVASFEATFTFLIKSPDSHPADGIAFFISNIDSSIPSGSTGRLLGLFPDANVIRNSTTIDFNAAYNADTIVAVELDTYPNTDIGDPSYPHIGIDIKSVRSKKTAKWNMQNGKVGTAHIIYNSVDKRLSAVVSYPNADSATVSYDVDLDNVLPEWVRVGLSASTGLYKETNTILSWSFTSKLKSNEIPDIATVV

Chain of Albumin (Bos taurus) (P02769 whole entry, looked up): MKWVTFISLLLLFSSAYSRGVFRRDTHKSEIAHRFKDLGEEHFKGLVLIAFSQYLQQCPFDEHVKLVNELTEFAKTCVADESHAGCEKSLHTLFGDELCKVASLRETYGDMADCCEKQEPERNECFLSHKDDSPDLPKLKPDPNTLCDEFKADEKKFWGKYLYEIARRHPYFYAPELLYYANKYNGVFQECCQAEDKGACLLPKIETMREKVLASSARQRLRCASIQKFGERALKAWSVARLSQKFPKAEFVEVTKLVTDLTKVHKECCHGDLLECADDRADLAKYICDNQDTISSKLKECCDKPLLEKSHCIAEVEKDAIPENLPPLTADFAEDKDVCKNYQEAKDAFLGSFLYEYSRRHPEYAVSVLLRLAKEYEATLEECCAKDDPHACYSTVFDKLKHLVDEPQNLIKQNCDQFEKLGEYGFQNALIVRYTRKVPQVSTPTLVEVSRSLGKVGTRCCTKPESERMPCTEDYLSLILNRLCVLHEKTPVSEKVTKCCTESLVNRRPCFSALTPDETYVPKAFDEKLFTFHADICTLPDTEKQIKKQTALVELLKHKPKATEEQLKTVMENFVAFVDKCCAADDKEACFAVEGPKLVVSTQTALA

SMILES | composite z-score (Albumin (Bos taurus)) | composite Z-score [1] | composite z-score [2] | composite z-score [3] | composite z-score [4] | composite z-score [5] | composite z-score [6] | composite z-score (Sam68 (KHDRBS1)) | composite z-score [7] | composite z-score [8]
CC1CC/C=C\[C@H]2OC34C=CCN(CCN5CCOCC5)C(=O)[C@H]3N(C(C)CO)C(=O)[C@@H]4C2C(=O)O1 (stereo not given in full) | -0.712 | 0.117 (inactive) | -0.129 | -0.0741 | 0.738 | 1.57 | -0.221 | 0.19 | -0.231 | -0.371
O=C(N1CCOCC1)[C@@]1(CCS(=O)(=O)c2ccccc2)N=C(c2ccc(OCCCO)cc2)O[C@H]1c1ccccc1 | 1.06 | 0.55 (inactive) | 0.211 | 0.0228 | 0.853 | 3.1 | -0.152 | 1.31 | -0.56 | 1.2
COC(=O)[C@@]1(Cc2ccc(OC)cc2)[C@H]2c3cc(C(=O)N4CCCC4)n(Cc4cc(C)n(C)n4)c3C[C@H]2CN1C(=O)c1ccccc1 | 1.09 | 5.19 (inactive) | 0.313 | 0.446 | 0.962 | 3.19 | 0.637 | 1.32 | -1.19 | 0.485
COc1ccc(C#Cc2ccc3c(c2)[C@]2(C(=O)N3)[C@H](c3ccc(OCCO)cc3)N3[C@H](c4ccccc4)[C@H](c4ccccc4)OC(=O)[C@H]3[C@@H]2C(=O)N2CCc3cc(OC)c(OC)cc3C2)cc1 | 0.0867 | -0.487 (inactive) | 0.233 | -0.23 | 0.438 | 2.04 | 0.216 | 1.12 | 0.704 | 1.09
CN1C=C(C(=O)OCCS(C)(=O)=O)C(C(=O)OCCS(C)(=O)=O)=CC(c2ccc(CO)cc2)=CC1c1cccs1 (stereo not given) | 0.232 | 0.142 (inactive) | 0.0026 | -0.0936 | 0.812 | 0.848 | 0.279 | 0.645 | 0.318 | 0.64
C=C(/C(=C/C[C@H](OC(=O)c1ccncc1)c1cccc(OCCO)c1)c1cnc2ccccc2c1)C(C)C | -0.134 | -1.19 (inactive) | 0.0306 | -0.0264 | 0.942 | 0.301 | 1.04 | 1.23 | 1.33 | 0.898
COCCOC(=O)N1C(=O)[C@@]2(c3cc(C#CCC(C(=O)OC)C(=O)OC)ccc31)[C@H](c1ccc(O)cc1)N1[C@H](c3ccccc3)[C@H](c3ccccc3)OC(=O)[C@H]1[C@@H]2C(=O)NC[C@H](O)c1ccccc1 | 0.781 | 0.7 (inactive) | -0.196 | -0.14 | 0.63 | 2.2 | 0.588 | 0.296 | -0.282 | 1.07
O=C(NCCN1CCOCC1)[C@@H]1c2ccccc2C(=O)N(Cc2ccccc2)[C@H]1c1ccc(CO)cc1 | 0.16 | 0.283 (inactive) | -0.272 | -0.116 | 0.688 | 0.392 | -0.274 | -0.673 | -1.38 | 0.581
CCN(CC)c1ccc(N2CC=CC34O[C@@H]5/C=C\CCC(C)OC(=O)C5[C@H]3C(=O)N(C(C)CO)[C@@H]4C2=O)cc1 (stereo not given in full) | -0.739 | 0.451 (inactive) | -0.24 | -0.148 | 0.42 | -0.175 | -0.165 | -0.0199 | 0.142 | -1.09
COC(=O)[C@@]1(Cc2ccc(OC)cc2)[C@H]2c3cc(C(=O)N4CCCC4)n(Cc4ccc(S(C)(=O)=O)cc4)c3C[C@H]2CN1C(=O)c1ccccc1 | 1.03 | 0.602 (inactive) | 0.264 | 0.36 | 0.583 | 2.22 | -0.272 | 0.838 | -0.737 | 0.417
COCCOC(=O)N1C(=O)[C@@]2(c3cc(C#CC4(O)CCCCCC4)ccc31)[C@H](c1ccc(OCCO)cc1)N1[C@H](c3ccccc3)[C@H](c3ccccc3)OC(=O)[C@H]1[C@@H]2C(=O)Nc1nc2ccccc2s1 | 0.729 | 0.526 (inactive) | 0.5 | -0.0009 | 0.161 | 0.804 | 0.388 | 1.3 | 0.58 | 1.11
O=C1OCCC/C=C\[C@H]2OC34C=CCN(c5ccc6ccccc6c5)C(=O)[C@H]3N(CCCO)C(=O)[C@@H]4C12 (stereo not given in full) | -0.0327 | -0.0549 (inactive) | -0.299 | -0.111 | 0.94 | 0.325 | 0.452 | 0.235 | -1.08 | -0.296
C=CCC(OC(C)=O)[C@@H]1[C@@H](N(Cc2ccc(-c3ccccc3)cc2)C(=O)Cc2ccc(F)cc2)c2cc(OCCCO)ccc2N1C(=O)Cc1ccc2ccccc2c1 (stereo not given in full) | 0.232 | -0.34 (inactive) | -0.0931 | -0.046 | 0.244 | 1.29 | 0.201 | -0.869 | -0.353 | -0.474
